# Several values for one entry are separate records, joined by “and”; a condition that tells them apart may be missing. Equal entries are not always repeated. Activity calls are given as the source filed them. Rule for the calls: active = hit-call score of the fitted dose curve at least 0.9, where 1 is the maximum; inactive = score below 0.9.
# What was measured:
# [1] = read-out: Macrophage Inflammatory Protein-1 Alpha (MIP1a), CCL3 (gene 6348); assay: BSK_IMphg_MIP1a: BioMAP Diversity Plus: IMphg Assay for Macrophage Inflammatory Protein-1 Alpha (MIP1a) Biomarker Activity (AID 2284255); conditions: primary human endothelial cells with macrophages
# In short: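 MIP-1a protein levels were quantified by ELISA after 24 h treatment of human endothelial cell–macrophage co-cultures, compared with DMSO. Parallel cultures were fixed with TCA and stained with 0.1% SRB to gauge overt cytotoxicity.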
# [2] = read-out: CD69, CD69 (gene 969); assay: BSK_IMphg_CD69: BioMAP Diversity Plus: IMphg Assay for CD69 Biomarker Activity (AID 2284257); conditions: primary human endothelial cells with macrophages
# In short: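 Readout is ELISA for CD69 in primary human venular endothelial cell/macrophage co-culture, taken at 24 h post-dosing. SRB staining of parallel cultures gauged overt cytotoxicity; signal increase versus DMSO defined activity.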
# [3] = read-out: Eotaxin 3, CCL26 (gene 10344); assay: BSK_BF4T_Eotaxin3: BioMAP Diversity Plus: BF4T Assay for Eotaxin 3 Biomarker Activity (AID 2284258); conditions: primary human bronchial epithelial cells with fibroblasts
# In short: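 ELISA measurement of Eotaxin-3 after 24 h chemical exposure in a bronchial epithelial/dermal fibroblast co-culture, with DMSO as baseline. Parallel SRB staining (0.1% SRB after 10% TCA fixation, 560 nm) flagged overt cytotoxicity.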
# [4] = read-out: Monocyte Chemoattractant Protein-1 (MCP1), CCL2 (gene 6347); assay: BSK_BF4T_MCP1: BioMAP Diversity Plus: BF4T Assay for Monocyte Chemoattractant Protein-1 (MCP1) Biomarker Activity (AID 2284259); conditions: primary human bronchial epithelial cells with fibroblasts
# In short: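 MCP-1 ELISA readout taken 24 h after dosing in the BF4T system (bronchial epithelial cells plus dermal fibroblasts). Parallel SRB total-protein staining flagged cytotoxicity; DMSO served as baseline, positive fitting direction.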
# [5] = read-out: Intercellular Adhesion Molecule 1 (ICAM1), ICAM1 (gene 3383); assay: BSK_BF4T_ICAM1: BioMAP Diversity Plus: BF4T Assay for Intercellular Adhesion Molecule 1 (ICAM1) Biomarker Activity (AID 2284260); conditions: primary human bronchial epithelial cells with fibroblasts
# In short: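 ICAM-1 levels measured by ELISA after 24 h chemical treatment of bronchial epithelial cell/dermal fibroblast co-cultures, read against DMSO baseline. Overt cytotoxicity checked in parallel cultures by sulforhodamine B staining.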
# [6] = read-out: CD90, THY1 (gene 7070); assay: BSK_BF4T_CD90: BioMAP Diversity Plus: BF4T Assay for CD90 Biomarker Activity (AID 2284262); conditions: primary human bronchial epithelial cells with fibroblasts
# In short: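 CD90 levels by ELISA after 24 h treatment of human bronchial epithelial cell/dermal fibroblast cultures, analysed versus DMSO. Overt cytotoxicity checked in parallel cultures by sulforhodamine B staining.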
# [7] = read-out: Interleukin-1 alpha (IL1a), IL1A (gene 3552); assay: BSK_BF4T_IL1a: BioMAP Diversity Plus: BF4T Assay for Interleukin-1 alpha (IL1a) Biomarker Activity (AID 2284264); conditions: primary human bronchial epithelial cells with fibroblasts
# In short: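 ELISA read-out of IL-1α from bronchial epithelial cell/dermal fibroblast co-cultures 24 h after compound addition. Increases scored against DMSO negative control. Cytotoxicity monitored by sulforhodamine B staining of parallel cultures.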
# [8] = read-out: KRT18 (gene 3875); assay: BSK_BF4T_Keratin818: BioMAP Diversity Plus: BF4T Assay for Keratin 818 Biomarker Activity (AID 2284266); conditions: primary human bronchial epithelial cells with fibroblasts
# In short: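 Keratin 8/18 levels quantified by ELISA after 24 h chemical treatment of bronchial epithelial cell/dermal fibroblast co-cultures, fitted in positive direction relative to DMSO. Parallel SRB staining tracks overt cytotoxicity.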
# [9] = read-out: Matrix Metallopeptidase 1 (MMP1), MMP1 (gene 4312); assay: BSK_BF4T_MMP1: BioMAP Diversity Plus: BF4T Assay for Matrix Metallopeptidase 1 (MMP1) Biomarker Activity (AID 2284270); conditions: primary human bronchial epithelial cells with fibroblasts
# In short: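 MMP-1 quantified by ELISA in primary human bronchial epithelial/dermal fibroblast co-cultures, 24 hours post-dosing, with DMSO as baseline; parallel sulforhodamine B staining (560 nm) tracks overt cytotoxicity.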
# [10] = read-out: Matrix Metallopeptidase 3 (MMP3), MMP3 (gene 4314); assay: BSK_BF4T_MMP3: BioMAP Diversity Plus: BF4T Assay for Matrix Metallopeptidase 3 (MMP3) Biomarker Activity (AID 2284271); conditions: primary human bronchial epithelial cells with fibroblasts
# In short: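 MMP-3 level read by ELISA after 24 h chemical exposure of bronchial epithelial cell/dermal fibroblast co-cultures, fitted upward relative to DMSO. Parallel cultures stained with 0.1% SRB after TCA fixation gauge overt cytotoxicity.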
# [11] = read-out: Tissue plasminogen activator (tPA), PLAT (gene 5327); assay: BSK_BF4T_tPA: BioMAP Diversity Plus: BF4T Assay for Tissue plasminogen activator (tPA) Biomarker Activity (AID 2284272); conditions: primary human bronchial epithelial cells with fibroblasts
# In short: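 tPA level quantified by ELISA at 24 h post-treatment in bronchial epithelial/dermal fibroblast co-cultures, gain of signal scored against DMSO baseline. Parallel cultures stained with 0.1% SRB (560 nm) to flag overt cytotoxicity.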
# [12] = read-out: Plasminogen Activator Inhibitor-1 (PAI1), SERPINE1 (gene 5054); assay: BSK_BF4T_PAI1: BioMAP Diversity Plus: BF4T Assay for Plasminogen Activator Inhibitor-1 (PAI1) Biomarker Activity (AID 2284273); conditions: primary human bronchial epithelial cells with fibroblasts
# In short: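 PAI-1 levels quantified by ELISA 24 h post-dosing in bronchial epithelial cell plus dermal fibroblast cultures. Signal gain referenced to DMSO baseline. Sulforhodamine B total-protein staining of parallel wells checked cytotoxicity.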
# [13] = BSK_BF4T_SRB: Viability Assessment in the BioMAP Diversity Plus: BF4T Assay (AID 2284274); conditions: primary human bronchial epithelial cells with fibroblasts
# In short: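 Cytotoxicity measured as total protein: cells fixed with 10% TCA, stained with 0.1% SRB, read at 560 nm. Bronchial epithelial/dermal fibroblast co-culture, 24 h after dosing, with positive-direction fitting relative to DMSO.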
# [14] = read-out: urokinase Plasminogen Activator (uPA), PLAU (gene 5328); assay: BSK_BF4T_uPA: BioMAP Diversity Plus: BF4T Assay for urokinase Plasminogen Activator (uPA) Biomarker Activity (AID 2284275); conditions: primary human bronchial epithelial cells with fibroblasts
# In short: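 uPA levels measured by ELISA at 24 hours in BF4T cultures (bronchial epithelial cells plus dermal fibroblasts) and compared with DMSO; cytotoxicity tracked in parallel cultures by sulforhodamine B staining.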
# [15] = read-out: Matrix Metallopeptidase 9 (MMP9), MMP9 (gene 4318); assay: BSK_BF4T_MMP9: BioMAP Diversity Plus: BF4T Assay for Matrix Metallopeptidase 9 (MMP9) Biomarker Activity (AID 2284276); conditions: primary human bronchial epithelial cells with fibroblasts
# In short: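 MMP-9 levels were measured by ELISA after 24 h exposure of bronchial epithelial cell/dermal fibroblast co-cultures, with DMSO as baseline. Parallel cultures were stained with 0.1% SRB after TCA fixation, read at 560 nm, to flag overt cytotoxicity.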
# [16] = read-out: Vascular cell adhesion molecule 1 (VCAM1), VCAM1 (gene 7412); assay: BSK_IMphg_VCAM1: BioMAP Diversity Plus: IMphg Assay for Vascular cell adhesion molecule 1 (VCAM1) Biomarker Activity (AID 2284286); conditions: primary human endothelial cells with macrophages
# In short: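 ELISA read-out of VCAM-1 on venular endothelial cell/macrophage co-cultures at 24 h post-treatment, with DMSO as baseline and positive-direction fitting. Parallel sulforhodamine B total-protein staining (560 nm) served as the overt cytotoxicity measure.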
# [17] = read-out: CD40, CD40 (gene 958); assay: BSK_IMphg_CD40: BioMAP Diversity Plus: IMphg Assay for CD40 Biomarker Activity (AID 2284288); conditions: primary human endothelial cells with macrophages
# In short: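 ELISA read-out of cell-surface CD40 at 24 h in human venular endothelial cell/macrophage co-cultures. Activity fitted in the positive direction against DMSO; parallel SRB staining (560 nm) gauges overt cytotoxicity.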
# [18] = read-out: E-selectin (Homo sapiens) (UniProt P16581); assay: BSK_IMphg_ESelectin: BioMAP Diversity Plus: IMphg Assay for Eselectin Biomarker Activity (AID 2284291); conditions: primary human endothelial cells with macrophages
# In short: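 Analysed against DMSO baseline in the positive fitting direction, this endpoint is an ELISA read of E-selectin. It comes from human venular endothelial cells co-cultured with macrophages, sampled 24 h post-dose.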
# [19] = BSK_IMphg_SRB: Viability Assessment in the BioMAP Diversity Plus: IMphg Assay (AID 2284292); conditions: primary human endothelial cells with macrophages;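 note: measured one day after compound addition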
# In short: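 SRB viability endpoint: cultures of human endothelial cells plus macrophages fixed with 10% TCA, stained with 0.1% SRB, read at 560 nm 24 h post-dosing. Only gain-of-signal fitted, relative to DMSO.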
# [20] = read-out: Macrophage colony-stimulating factor (MCSF), CSF1 (gene 1435); assay: BSK_IMphg_MCSF: BioMAP Diversity Plus: IMphg Assay for Macrophage colony-stimulating factor (MCSF) Biomarker Activity (AID 2284293); conditions: primary human endothelial cells with macrophages
# In short: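 M-CSF was measured by ELISA in human venular endothelial cell/macrophage co-cultures dosed for 24 hours. Sulforhodamine B staining of parallel cultures assessed cytotoxicity; data fitted against DMSO baseline.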
# Chain of E-selectin (Homo sapiens) (P16581 whole entry, looked up): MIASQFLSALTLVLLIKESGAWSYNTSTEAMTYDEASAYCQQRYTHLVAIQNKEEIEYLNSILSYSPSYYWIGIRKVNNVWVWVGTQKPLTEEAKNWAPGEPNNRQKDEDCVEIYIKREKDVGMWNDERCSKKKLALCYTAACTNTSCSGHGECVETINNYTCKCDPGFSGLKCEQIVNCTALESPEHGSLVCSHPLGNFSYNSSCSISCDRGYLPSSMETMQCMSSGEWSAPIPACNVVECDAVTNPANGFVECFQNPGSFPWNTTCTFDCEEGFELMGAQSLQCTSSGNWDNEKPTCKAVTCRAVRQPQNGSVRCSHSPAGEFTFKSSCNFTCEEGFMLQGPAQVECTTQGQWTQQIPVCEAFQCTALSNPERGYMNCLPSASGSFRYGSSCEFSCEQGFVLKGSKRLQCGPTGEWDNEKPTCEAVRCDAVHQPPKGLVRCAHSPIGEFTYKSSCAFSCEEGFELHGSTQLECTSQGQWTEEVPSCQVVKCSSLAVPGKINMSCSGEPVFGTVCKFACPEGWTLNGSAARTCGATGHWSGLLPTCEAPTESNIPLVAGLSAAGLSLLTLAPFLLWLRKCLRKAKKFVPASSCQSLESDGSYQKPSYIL
smiles,measurement,setting,value
OC(C(F)(F)F)(C(F)(F)F)C(O)(C(F)(F)F)C(F)(F)F,AC50,[1],7.09 µM (active) and 53.2 µM (active)
same,AC50,[2],18.7 µM (active) and 24.2 µM (active)
same,AC50,[3],15.7 µM (active) and 8.93 µM (active)
same,outcome,[4],inactive
same,outcome,[5],inactive
same,outcome,[6],inactive
same,outcome,[7],inactive
same,outcome,[8],inactive
same,outcome,[9],inactive
same,outcome,[10],inactive
same,outcome,[11],inactive
same,AC50,[12],14.4 µM (active) and 8.31 µM (active)
same,outcome,[13],inactive
same,outcome,[14],inactive
same,outcome,[15],inactive
same,AC50,[16],23.6 µM (active) and 22.1 µM (active)
same,AC50,[17],23 µM (active) and 21.1 µM (active)
same,AC50,[18],22 µM (active) and 30 µM (active)
same,AC50,[19],34.1 µM (active) and 34.8 µM (active)
same,AC50,[20],20 µM (active) and 8.19 µM (active)

# — PubChem BioAssay (EPA / NIEHS)
